Screening data (PubChem BioAssay)
In the library only some 1.3% were active in any assay of this set; here they are far more common.
EPAC2 ag – EPAC2 (human) agonism; Q8WZA2; EPAC2 activation, biochemical qHTS; response scale: 100% = 6.5 mM cAMP response; Potency, µM (highest dose often 154 µM), inactives show top-dose activation, actives largely listed as activators; 360,000 compounds, 0.079% hits; also: nearly all actives have a fitted effect of over 50% in size
Target sequence (Q8WZA2 whole entry, looked up): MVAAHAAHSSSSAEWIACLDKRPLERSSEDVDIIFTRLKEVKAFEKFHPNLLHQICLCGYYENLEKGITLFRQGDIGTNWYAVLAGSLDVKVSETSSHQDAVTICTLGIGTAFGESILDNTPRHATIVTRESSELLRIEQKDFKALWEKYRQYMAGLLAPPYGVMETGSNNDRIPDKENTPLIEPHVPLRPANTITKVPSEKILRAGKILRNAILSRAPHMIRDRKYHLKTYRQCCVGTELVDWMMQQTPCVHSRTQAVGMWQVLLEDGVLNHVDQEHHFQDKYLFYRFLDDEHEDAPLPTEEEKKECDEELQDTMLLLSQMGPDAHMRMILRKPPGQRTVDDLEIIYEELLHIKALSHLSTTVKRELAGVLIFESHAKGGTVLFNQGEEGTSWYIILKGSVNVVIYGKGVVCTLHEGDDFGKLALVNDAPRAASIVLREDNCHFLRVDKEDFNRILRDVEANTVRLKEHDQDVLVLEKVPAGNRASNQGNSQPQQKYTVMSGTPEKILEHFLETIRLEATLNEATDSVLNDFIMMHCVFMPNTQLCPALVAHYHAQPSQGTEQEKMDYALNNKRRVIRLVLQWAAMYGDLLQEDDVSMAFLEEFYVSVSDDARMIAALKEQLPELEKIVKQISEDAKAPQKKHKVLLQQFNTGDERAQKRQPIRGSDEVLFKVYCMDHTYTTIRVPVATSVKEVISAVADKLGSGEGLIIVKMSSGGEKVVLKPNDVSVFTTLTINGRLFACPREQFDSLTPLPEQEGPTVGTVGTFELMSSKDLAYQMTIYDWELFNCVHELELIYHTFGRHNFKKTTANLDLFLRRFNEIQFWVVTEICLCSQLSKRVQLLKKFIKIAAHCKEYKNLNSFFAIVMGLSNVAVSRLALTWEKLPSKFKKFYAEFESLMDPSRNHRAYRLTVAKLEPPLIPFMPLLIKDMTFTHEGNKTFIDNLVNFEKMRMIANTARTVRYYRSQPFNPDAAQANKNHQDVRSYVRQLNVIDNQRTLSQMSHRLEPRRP
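Exchange assay: 100 nM EPAC2 with 250 nM Rap1B-BODIPY-GDP and 50 uM GDP. Fluorescence (ex 480/em 540 nm) read every 5 min for 30 min at room temperature. Data normalized to 6.5 mM cAMP as agonist control.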
12-LOX inh – inhibitors of human 12S-lipoxygenase ALOX12; P18054; purified 12hLO, xylenol orange hydroperoxide absorbance; Potency, µM (titrated, usually from 108 µM), without a hit: at the highest dose activity change, negative = inhibition, actives largely listed as inhibitors; 580,000 compounds, 1.1% hits; AID 1671190; also: % is scaled to controls: 0 for no effect and ±100 for the full control effect
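Purified human 12hLO at 150 nM in 25 mM Hepes, 0.01% Triton X-100, pH 7.0, preincubated 15 min at room temperature with compound. Reaction started with 40 uM arachidonic acid, 30 min at room temperature. Hydroperoxide measured by Fe-xylenol orange, 573/405 nm absorbance ratio.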
EPAC1 agonist – EPAC1 (human) agonism; O95398; EPAC1 agonist qHTS, biochemical assay; response scale: 100% = response to 6.5 mM cAMP; Potency, µM (series often up to 154 µM), for the others: at the top dose activation, usual class: activators; 360,000 compounds, 0.073% hits; AID 720707; also: nearly all actives have a fitted effect of over 60% in size
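Nucleotide exchange by EPAC1 (100 nM) on Rap1B–BODIPY-GDP (250 nM) in the presence of 50 uM GDP is tracked fluorescently at 480/540 nm over 30 min. Signals are normalized to a 6.5 mM cAMP control.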
EPAC1 antag – EPAC1 (human) antagonism | 360,000 compounds, 0.14% hits | EPAC1 GEF assay, Rap1b-BODIPY-GDP exchange fluorescence | Potency, µM (series often up to 115 µM), without a hit: at the highest dose activity change, negative = inhibition, most hits filed as inhibitors | O95398;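 also: plate controls were vehicle for no effect and positive control for full effect; nearly all actives have a fitted effect of over 50% in size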
USP1 inh – inhibitors of human USP1/UAF1 deubiquitinase. recombinant USP1/UAF1, Ub-Rhodamine cleavage fluorescence. 390,000 compounds, 0.23% hits. Potency, µM (series often up to 57.1 µM), without a hit: top-dose activity change, negative = inhibition, actives largely listed as inhibitors. AID 743255; also: % is scaled to controls: 0 for no effect and ±100 for the full control effect; nearly all actives have a fitted effect of over 60% in size
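In this screen, compounds sit with the deubiquitinase complex (1nM) for 15 min at room temperature before Ub-Rho is added at 150nM final. Fluorescence rise is then followed for 6 reads every 60 seconds.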
EPAC2 antag – EPAC2 (human) antagonism | Q8WZA2 | EPAC2 GEF exchange of Rap1B-BODIPY-GDP, fluorescence | Potency, µM (top dose mostly 114 µM), without a hit: at the top dose activity, negative = inhibition, most hits filed as inhibitors | 360,000 compounds, 0.18% hits | AID 720708; also: % is scaled to controls: 0 for no effect and ±100 for the full control effect; nearly all actives have a fitted effect of over 45% in size
Numbers without * were called inactive; ! = a repeat was not active; [ ] = another dose, or the depositor's remark. Calls follow the shape of the dose curve; as a rule, active = well fitted curve in the direction sought with a large enough effect; inconclusive = small, poorly fitted or top-dose-only effect, or another doubt; inactive = no such curve, though single readings can be large; an effect the other way counts as inactive or inconclusive. Potency is read from the fitted curve at half-maximal effect.

CCc1ccc(/C=N/NC(=S)NCCc2ccccc2)cc1 was read as EPAC2 ag -8.8%, 12-LOX inh 22.4µM*, EPAC1 agonist 2.2%, EPAC1 antag 9.2%, USP1 inh 3.4% and EPAC2 antag -0.3%.
`COc1cc(OC)c(-c2c3cc(O)c(=O)cc-3oc3cc(O)c(O)cc23)cc1OC` gave EPAC2 ag 112µM*, 12-LOX inh inconclusive, EPAC1 agonist 100µM*, EPAC1 antag 181.9%, USP1 inh 25.1µM* and EPAC2 antag 92.4%.
For O=C(Nc1cccc(Cl)c1)OCc1cnc(Cl)s1 the results were EPAC2 ag -8.6%, 12-LOX inh 25.1µM*, EPAC1 agonist 5.7%, EPAC1 antag -4.2%, USP1 inh -12.6% and EPAC2 antag -8.5%.
Screening CCCCCNc1ncnc2c1CN(C1CCCNCC1)C(=O)CN2C (centres undefined) returned 12-LOX inh -24.7%[6.33 µM].
`O=C(NC1CCN(CC(F)(F)F)CC1)c1ccc(F)cc1` gave 12-LOX inh -2.4%.
For COc1ccc(NC(=O)CCCc2nc(C(C)C)no2)cc1OC1CCCC1 the results were 12-LOX inh 53.8%.
Screening CCCC(=O)N1CCC(C(=O)Nc2cc(C)ccn2)CC1 returned 12-LOX inh 8.1%.
`Cc1ccc(Nc2nc(-c3ccc(C)cc3)c(CC(=O)O)s2)cc1` gave EPAC2 ag 10.3%, 12-LOX inh 39.8µM*, EPAC1 agonist -1.0%, EPAC1 antag -6.3%, USP1 inh -0.5% and EPAC2 antag -2.8%.
`COc1cc(-c2nc3ccc(Cl)cn3c2Nc2ccc3c(c2)OCCO3)ccc1O` gave 12-LOX inh 7.94µM* and USP1 inh -22.8%.
For COc1cc([N+](=O)[O-])ccc1-c1ccc(/C=C2\C(=O)ON=C2c2ccccc2)o1 the results were EPAC2 ag 13.0%, 12-LOX inh inconclusive, EPAC1 agonist 9.6%, EPAC1 antag -11.7%, USP1 inh -3.1% and EPAC2 antag 50.1µM*.
COc1ccc(C2=Nn3c(nnc3-c3ccco3)SC2)cc1 was read as EPAC2 ag -2.2%, 12-LOX inh 1.7%, EPAC1 agonist -5.7%, EPAC1 antag 9.0%, USP1 inh -11.8% and EPAC2 antag 4.8%.
`FC(F)Sc1ccc(NC(=S)NC(c2ccccc2)c2ccccc2)cc1` gave EPAC2 ag 6.0%, 12-LOX inh 39.8µM*, EPAC1 agonist 3.0%, EPAC1 antag -22.1%, USP1 inh inconclusive and EPAC2 antag -8.1%.
Cc1ccc2nc(-c3ccccc3)cc(C(=O)Nc3ccccn3)c2c1 was read as 12-LOX inh -20.9%.
Screening Cc1ccccc1N=Cc1ccc(N(C)C)cc1 returned 12-LOX inh -46.1%.
`FC(F)Sc1ccc(NC(=S)NC2CCCCC2)cc1` gave EPAC2 ag 20.5%, 12-LOX inh inconclusive, EPAC1 agonist 26.6%, EPAC1 antag -9.2%, USP1 inh -14.5% and EPAC2 antag -2.4%.
`NCCCCC(=O)N1CCOc2c(O)cc(-c3csc4ccccc34)cc2C1` gave 12-LOX inh 17.5%.
Screening CCOc1ccc(C(Nc2cccnc2)c2cc(Cl)c3cccnc3c2O)cc1 (centres undefined) returned EPAC2 ag -5.6%, 12-LOX inh 10µM*, EPAC1 agonist 0.5%, EPAC1 antag -9.9%, USP1 inh -25.2% and EPAC2 antag -8.1%.
